According to ChEMBL document CHEMBL1157539, “Thousands of chemical starting points for antimalarial lead identification” (Nature, 2010):

Key:
Type in all cases: functional
Plasmodium falciparum [1] = assay: GSK_TCMDC: Inhibition of Plasmodium falciparum 3D7 in whole red blood cells, using parasite LDH activity as an index of growth. Test compounds present at 2uM
Plasmodium falciparum [2] = assay: GSK_TCMDC: Inhibition of Plasmodium falciparum Dd2 in whole red blood cells, using parasite LDH activity as an index of growth. Test compounds present at 2uM
HepG2 = assay: GSK_TCMDC: Percent inhibition of human HepG2 cell line. Test compounds present at 10uM.

SMILES | Inhibition (Plasmodium falciparum [1]) | Inhibition (Plasmodium falciparum [2]) | Inhibition (HepG2)
COc1ccc(N2CCN(c3nc(N)c4cc(OC)c(OC)cc4n3)CC2C)cc1.Cl (centres undefined) | 95% | 0% | 8%
COc1nc2c(CCN3CCC(NCc4ccc5c(c4)NCCO5)CC3)c(Cl)cnc2cc1F.Cl | 100% | 98% | 23%
CSc1cccc(Nc2nc3ccc(S(=O)(=O)NCC(C)C)cc3n2C(C)C(C)C)c1 (centres undefined) | 93% | 91% | 3%
Cc1ccc(/C=C2/SC(=Nc3ccccc3)NC2=O)c(C)c1 | 93% | 90% | 1%
Cl.c1ccc(Oc2cccc(Nc3ccnc4ccccc34)c2)cc1 | 95% | 14% | 48%
Cn1c(N)c(C(=O)CSc2nnc(-c3cccs3)n2Cc2ccccc2)c(=O)n(C)c1=O | 85% | 68% | 0%
Cn1cccc1CCNCc1ccc(-c2cccc(-c3nc4ccccc4[nH]3)c2)cc1.O=C(O)C(F)(F)F | 88% | 66% | 1%
Cc1cccc2nc(-c3ccc(-c4cccc(NC(=O)Cc5c[nH]cn5)c4)cc3)[nH]c12 | 98% | 21% | 13%
Cc1ccc(C(CC(=O)Nc2nccs2)c2ccc(OC(C)C)cc2)cc1 (centres undefined) | 94% | 90% | 5%
CN1CCC[C@H]1COc1ccc(CN2CC[C@H](NC(=O)c3ccc(Cl)c(Cl)c3)C2)cc1Cl.O=C(O)C(F)(F)F | 97% | 44% | 53%
O=C(c1ccccc1)N1CCC(CN2CCOC(c3ccccc3)(c3ccccc3)C2)CC1 | 94% | 95% | 14%
O=C(Nc1cccnc1)c1cc(-c2cccnc2)nc2ccc(Cl)cc12 | 97% | 50% | 45%
CN(C)C(=O)CC(=O)NCc1c(Cl)cccc1Cl | 95% | 2% | 2%
O=C(CN1CCN(C(C(=O)Nc2cc(C(F)(F)F)ccc2Cl)c2ccccc2)CC1)NC1CC1 (centres undefined) | 95% | 93% | 0%
N#Cc1ccc(N2CCN(Cc3ccc(-c4ccc(-c5nc6cc(F)ccc6[nH]5)s4)cc3)CC2)nc1.O=C(O)C(F)(F)F | 100% | 78% | 12%
CC(C)c1cccc(OCC2CCN(c3ncc(C(=O)NC4CC4)cc3Cl)CC2)c1 | 94% | 95% | 9%
Cl.O=C(Nc1ccc(C(=O)Nc2cccc(C3=NCCN3)c2)cc1)Nc1ccc(C2=NCCN2)cc1 | 96% | 98% | 0%
CCOc1ccc(C=CC(=O)Nc2ccc3nc(N4CCOCC4)cc(C)c3c2)cc1OC | 92% | 23% | 14%
